Data from PubChem BioAssay AID1345085 (National Center for Advancing Translational Sciences (NCATS), 2018).
Results filed as inconclusive are left out. The source made the active and inactive calls. The call rests on the fitted dose curve; in most records, active means well fitted cell-killing curve with a large enough effect; inconclusive means small, poorly fitted or top-dose-only effect, or effect the other way; inactive means no such curve, though single readings can be large or run the other way. *1 amine or outer side, *2 acyl side, *3 side chain or, on linkers, in order; H or OH if unused. Where a SMILES comes first, the peptide text is derived from it. Bridges are numbered along the chain shown (N, C = ends). Roman numbers before positions name the chains, in order. [ ]: non-standard residue; d: D form. Actinocin(9to1) = Cc1c2oc3c(C)ccc(C(=O)[*:1])c3nc-2c(C(=O)[*:2])c(N)c1=O; NMeV = CN[C@H](C(=O)O)C(C)C; Sar = CNCC(=O)O

Tested on: CASKI
Experiment: Confirmatory qHTS for gynecologic anti-cancer compounds from libraries of approved drugs and bioactive compounds; further: nearly all actives have a fitted effect of over 55% in size
Conditions: gynecologic cancer cell panel viability, ATPlite luminescence, 48 h; series mostly up to 57.6 µM; activity change, negative = viability loss: at the top concentration
Method in brief: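 Viability is measured as ATP-dependent luciferase light using ATPlite, read 15 min after reagent addition at room temperature. Compounds, in DMSO, span 57.5 uM down to 0.977 nM over 11 threefold steps for 48 h.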
On the % scale 0 is the no-effect control and ±100 the full control effect; potency means the concentration at half of the fitted maximal effect.

Structure (SMILES)	Potency	activity change, negative = viability loss
Cc1cnc(Nc2ccc(CN3CCOCC3)cc2)nc1Nc1cccc(S(=O)(=O)NC(C)(C)C)c1	4.85 µM (active)	
COCCOc1ccc2c(c1)ncn2-c1ccc2cccc(N3CCC(N)CC3)c2n1	27.3 µM (active)	
CCCCc1nc2cc(/C=C/C(=O)NO)ccc2n1CCN(CC)CC	4.85 µM (active)	
CN1C2CCC1CC(OC(=O)[C@H](CO)c1ccccc1)C2 (stereo partly drawn)		-4.01% (inactive)
Cc1c2oc3c(C)ccc(C(=O)N[C@@H]4C(=O)N[C@H](C(C)C)C(=O)N5CCC[C@H]5C(=O)N(C)CC(=O)N(C)[C@@H](C(C)C)C(=O)O[C@@H]4C)c3nc-2c(C(=O)N[C@@H]2C(=O)N[C@H](C(C)C)C(=O)N3CCC[C@H]3C(=O)N(C)CC(=O)N(C)[C@@H](C(C)C)C(=O)O[C@@H]2C)c(N)c1=O (I: T[dV]P[Sar][NMeV] / II: T[dV]P[Sar][NMeV]; ester I:1-I:C, II:1-II:C; linker I:N-II:N via Actinocin(9to1))	0.611 µM (active)	
O=c1[nH]c(=O)n([C@H]2C[C@H](O)[C@@H](CO)O2)cc1Br		-12.3% (inactive)
Cc1cc(C(C)Nc2ccccc2C(=O)O)c2nc(N3CCOCC3)cc(=O)n2c1 (stereo not drawn)	6.85 µM (active)	
CN1CCN(CCOc2cc(OC3CCOCC3)c3c(Nc4c(Cl)ccc5c4OCO5)ncnc3c2)CC1	19.3 µM (active)	
Cc1cnc(Nc2cccc(CN3CCOCC3)c2)nc1Nc1cccc(S(=O)(=O)NC(C)(C)C)c1	15.3 µM (active)	
CN(C)C1CCN(C(=O)c2ccc(NC(=O)Nc3nc(N4CCOCC4)nc(N4CCOCC4)n3)cc2)CC1	0.273 µM (active)	
Cc1c(C)n(Cc2ccc(-c3ccccc3C(=O)O)cc2)c2ccc(C(=O)N[C@@H](C)c3ccc([N+](=O)[O-])cc3)cc12		9.23% (inactive)
COc1cc(Nc2c(C#N)cnc3cc(OCCCN4CCN(C)CC4)c(OC)cc23)c(Cl)cc1Cl	24.3 µM (active)	
c1nc2nc(Nc3ccc(N4CCOCC4)cc3)nc(NC3CCCCC3)c2[nH]1	7.49 µM (active)	
CCc1c2c(nc3ccc(OC(=O)N4CCC(N5CCCCC5)CC4)cc13)-c1cc3c(c(=O)n1C2)COC(=O)[C@]3(O)CC	19.3 µM (active)	
Cc1cc(CN2CCN(c3c(Br)cnc4nc(-c5ccc(N6CCN(C)CC6)cc5)[nH]c34)CC2)no1	27.3 µM (active)	
Cc1nc(Nc2ncc(C(=O)Nc3c(C)cccc3Cl)s2)cc(N2CCN(CCO)CC2)n1	0.109 µM (active)	
CO[C@@]12[C@H](COC(N)=O)C3=C(C(=O)C(C)=C(N)C3=O)N1C[C@@H]1N[C@@H]12		5.69% (inactive)

Structure (SMILES)	Potency	activity change, negative = viability loss
O=C(c1ccc(F)c(F)c1Nc1ccc(I)cc1F)N1CC(O)([C@@H]2CCCCN2)C1	17.2 µM (active)	
CN(C)c1ccc(-c2nc3ncc(Cl)c(N4CCN(CC(=O)Nc5nccs5)CC4)c3[nH]2)cc1		-25.2% [at 19.5 µM] (inactive)
COc1cc2nccc(Oc3ccc(NC(=O)Nc4cc(C)on4)c(Cl)c3)c2cc1OC	27.3 µM (active)	
CC[C@@]1(O)C(=O)OCc2c1cc1n(c2=O)Cc2c-1nc1ccccc1c2/C=N/OC(C)(C)C	0.153 µM (active)	
COc1cc2c(c(OC)c1OC)-c1ccc(OC)c(=O)cc1[C@@H](NC(C)=O)CC2		-4.77% [at 486 µM] (inactive)
NC(=O)c1cnc(-c2ccc(C3(N)CCC3)cc2)c(-c2ccccc2)c1	21.7 µM (active)	
COc1cc(Nc2ncc(F)c(Nc3ccc4c(n3)N(COP(=O)(O)O)C(=O)C(C)(C)O4)n2)cc(OC)c1OC	5.44 µM (active)	
Cc1cc(Nc2cc(N3CCN(C)CC3)nc(/C=C/c3ccccc3)n2)n[nH]1	19.3 µM (active)	
O=C(CCCCCCC(=O)Nc1ccccc1)NO	12.2 µM (active)	
O=c1c2ccccc2nc2n1CCc1c-2[nH]c2ccccc12		-1.84% (inactive)
Cc1nc(NC(=O)N2CCCC2C(N)=O)sc1-c1ccnc(C(C)(C)C(F)(F)F)c1 (stereo not drawn)	7.69 µM (active)	
NC(=O)Nc1cc(-c2cccc(F)c2)sc1C(=O)NC1CCCNC1 (stereo not drawn)	2.17 µM (active)	
CC(C)c1nn(-c2c(Cl)cccc2Cl)c2nc(Cc3ccc(OCCO)cc3)[nH]c(=O)c12	0.137 µM (active)	
CCCC(=O)O[C@]1(C(=O)CCl)[C@@H](C)C[C@H]2[C@@H]3CCC4=CC(=O)C=C[C@]4(C)[C@@]3(F)C(=O)C[C@@]21C	30.6 µM (active)	
OCCNC1CCCc2c1[nH]c1ccc(-c3ccccc3)cc21 (stereo not drawn)	30.6 µM (active)	
CC(=O)c1cnc2ccc(-c3cc(Cl)c(O)c(Cl)c3)nc2c1NC1CCC(CN(C)C)CC1 (stereo not drawn)	0.559 µM (active)	
